Records with an inconclusive call do not appear. The source made the active and inactive calls. How the source made its calls: active means hit-call score of the fitted dose curve at least 0.9, where 1 is the maximum; inconclusive means response in the unintended direction; inactive means score below 0.9.

The results in this text go back to PubChem BioAssay (EPA / NIEHS).

Read-out in the experiment: alkyl and aryl transferase (GSTA2), GSTA2 (gene 2939)
As to the kind of experiment: CLD_GSTA2_24hr: CellzDirect (CLD) Gene Expression Assay for alkyl and aryl transferase (GSTA2) at 24 hours (AID 2283693). The procedure: CLD_24hr is a cell-based, multiplexed-readout assay that uses hepatocyte, a human liver primary cell, with measurements taken at 24 hours after chemical dosing in a 96-well plate.CLD_GSTA2_24hr is one of 16 assay component(s) measured or calculated from the CLD_24hr assay. It is designed to make measurements of mRNA induction, a form of inducible reporter, as detected with chemiluminescence signals by Quantitative Nuclease Protection Assay (qNPA) technology.Data from the assay component CLD_GSTA2_24hr was analyzed at the endpoint, CLD_GSTA2_24hr, in the positive analysis fitting direction relative to DMSO as the negative control and baseline of activity. Using a type of inducible reporter, gain-of-signal activity can be used to understand changes in the reporter gene as they relate to the gene GSTA2. Furthermore, this assay endpoint can be referred to as a primary readout. To generalize the intended target to other relatable targets, this assay endpoint is annotated to the transferase intended target family, where subfamily is alkyl and aryl transferase.
Human hepatocyte cultures were treated daily for two consecutive days with fresh dosing solutions containing appropriate concentrations of the 320 ToxCast chemicals (chemical identities were blinded to CellzDirect and other ToxCast collaborators), vehicle control (0.2% DMSO), and positive control inducers as summarized in Table 1. Due to the large number of treatment groups and chemicals examined, the ToxCast chemicals were divided into two groups (spanning two independent cultures of hepatocytes from separate donor preparations (Hu778: ToxCast plates 1 and 2; Hu776: ToxCast plates 3 and 4). Each preparation of human hepatocyte cultures was treated with respective vehicle control, medium only control, set of six positive controls/reference chemicals for the five hepatic receptor pathways, and a subset of eight of the ToxCast chemicals (indoxacarb, pyrithiobac-sodium, norflurazon, cyhalofop-butyl, methomyl, thiram, acetochlor, and propiconazole). These replicate data, coupled with internal replicates designed within the blinded ToxCast chemical library, provided additional data to evaluate interindividual differences between hepatocyte preparations and their potential impact on chemical profiles.Cell morphology and integrity were evaluated using phase-contrast microscopy as an indicator of hepatocyte cell health (Tyson & Green, 1987). Cultures for each treatment group (i.e., media, vehicle [0.2% DMSO], positive control inducers [multiple concentrations], and the ToxCast chemicals [multiple concentrations]) were observed and cell morphology was assessed relative to vehicle control cultures at each harvest time point (0, 6, 24, or 48 h). […] Images were evaluated at the conclusion of the study to assess changes in cell integrity and account for the effects of chemical exposure on uncharacteristic changes in concentration-dependent gene expression profiles. The results from these determinations of apparent cytotoxicity were annotated (yes/no) alongside the corresponding qNPA data for reference.At the conclusion of each treatment period, hepatocyte cultures (96-well) were washed with 1 volume of HBSS, lysed by addition of 25 ul ArrayPlate lysis buffer (HTG, Tucson, AZ), and 70 ul/well of Denaturation Oil, denatured by incubation at 95C for 10 min, and frozen at approximately -70C until analysis by nuclease protection assay (qNPA) (Roberts et al., 2007). For qNPA analysis, cell lysates were thawed at 50C for approximately 30 min, qNPA probes were added, and samples were incubated at 95C for 10 min to begin the detection process by denaturing the target RNA, dissociating the duplexes and secondary structure hybridization. At the conclusion of the hybridization period, S1 nuclease reagent was added to each sample to digest all nonprotected nucleotides at 50C for 60-90 min. […]
On to `CCOC(=O)C(C)Oc1ccc(Oc2cnc3cc(Cl)ccc3n2)cc1` (stereo not given), for which the result was inactive. For `CCCOC(=O)c1ccc(C(=O)OCCC)nc1`, the result was inactive. As for `CCCCOCCOCCOCc1cc2c(cc1CCC)OCO2`, the molecule was classed as inactive. Turning to `CCCOC(=O)NCCCN(C)C`, the molecule was classed as inactive. Take `CCOC(=O)C(C)Oc1ccc(Oc2nc3ccc(Cl)cc3o2)cc1` (stereo not given): the call was inactive. On to `CCCCCOC(=O)COc1cc(N2C(=O)C3=C(CCCC3)C2=O)c(F)cc1Cl`, for which the result was inactive. The result for `CCCCCCC(C)OC(=O)COc1nc(F)c(Cl)c(N)c1Cl` (stereo not given) reads “inactive”; that for `COc1c(Cl)ccc(Cl)c1C(=O)O`, “inactive”; that for `CCNc1nc(N)nc(Cl)n1`, “inactive”. On to `COc1nc(C)nc(NC(=O)NS(=O)(=O)c2ccccc2OCCCl)n1`, for which the call was inactive. For the molecule `CCCN(CCC)C(=O)SCC`, the outcome was inactive.

With `COCCO`, the result was inactive. Under `Oc1ccc(C(c2ccc(O)cc2)C(Cl)(Cl)Cl)cc1` stands “inactive”. As for `N#CSCSc1nc2ccccc2s1`, the outcome was inactive.

For `COC(=O)c1ccccc1C(=O)O`, the molecule was classed as inactive. On to `Cc1nn(C)c(Oc2ccccc2)c1C=NOCc1ccc(C(=O)OC(C)(C)C)cc1`, for which the molecule was classed as inactive. In the case of `O=C(Nc1ccc([N+](=O)[O-])cc1Cl)c1cc(Cl)ccc1O`, the call was inactive.

As to `CCCCC(CC)CN1C(=O)C2C3C=CC(C3)C2C1=O` (stereo not given), the call was inactive. As to `COC(=O)c1ccccc1S(=O)(=O)NC(=O)Nc1nc(OC(F)F)cc(OC(F)F)n1`, the molecule was called inactive. Under `COC(=O)c1c(Cl)nn(C)c1S(=O)(=O)NC(=O)Nc1nc(OC)cc(OC)n1` stands “inactive”. Turning to `CCSC(=O)N(CC(C)C)CC(C)C`, the call was inactive. Turning to `CC(C)(c1ccc(O)cc1)c1ccc(O)cc1`, the molecule was called inactive. As to `COC(=O)c1cccc(C)c1S(=O)(=O)NC(=O)Nc1nc(OCC(F)(F)F)nc(N(C)C)n1`, the result was inactive. Regarding `CCC(O)=C1C(=O)CC(C(=O)O)CC1=O` (stereo not given), the result was inactive. Under `CCCCOC(=O)C(C)Oc1ccc(Oc2ccc(C(F)(F)F)cn2)cc1` (stereo not given) stands “inactive”; under `CCCN(CCC)c1c([N+](=O)[O-])cc(C(F)(F)F)c(N)c1[N+](=O)[O-]`, “inactive”; under `CCC(C)OC(=O)N1CCCCC1CCO` (stereo not given), “inactive”. Under `COC(=O)c1ccc(CNS(C)(=O)=O)cc1S(=O)(=O)NC(=O)Nc1nc(OC)cc(OC)n1` stands “inactive”; under `C=CCOC(Cn1ccnc1)c1ccc(Cl)cc1Cl` (stereo not given), “inactive”.

Regarding `c1ccc(Nc2ccccc2)cc1`, the molecule was called inactive.
